The text below walks through data of PubChem BioAssay (NCATS).

SMILES strings stand for the structures. Results filed as inconclusive are left out. Calls of active or inactive are those of the source. The call rests on the fitted dose curve; in most records, active means well fitted inhibition curve with a large enough effect; inconclusive means small, poorly fitted or top-dose-only effect; inactive means flat fitted curve, though single readings scatter.
On the % scale 0 is the no-effect control and ±100 the full control effect.

In this test the test system is MCC-26. Nature of the test: qHTS assay to identify novel small-molecules to repurpose for Merkel cell carcinoma treatment (AID 1296009). Further: nearly all actives have a fitted effect of over 60% in size. The conditions noted are these: MCC and control cell lines, CellTiter-Glo viability, 72 h; series mostly up to 46 µM; activity change, negative = cytotoxicity: at the top concentration. Summed up: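 Dose-response viability screen; 72 hr exposure at 37 degree celsius; CellTiter-Glo added, 10 min room temperature, luminescence read; RLUs scaled between no-cell and DMSO wells.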
Take `COc1ccc(C2C(=O)c3ccccc3C2=O)cc1`: the “activity change, negative = cytotoxicity” value was 10.1% (inactive).

In the case of `Cc1c(N(C)CS(=O)(=O)O)c(=O)n(-c2ccccc2)n1C`, the “activity change, negative = cytotoxicity” value was 0.257% (inactive).

On to `OC[C@H]1O[C@H](O[C@]2(CCl)O[C@H](CCl)[C@@H](O)[C@@H]2O)[C@H](O)[C@@H](O)[C@H]1Cl`, for which the “activity change, negative = cytotoxicity” value was 13.2% (inactive).

`C[C@H](CCC(=O)O)[C@H]1CC[C@H]2[C@@H]3C(=O)C[C@@H]4CC(=O)CC[C@]4(C)[C@H]3CC(=O)[C@]12C`: the “activity change, negative = cytotoxicity” value was 12.2% (inactive).

Consider `Cc1cc(O)c(C(C)C)cc1Cl`, for which the “activity change, negative = cytotoxicity” value is 7.84% (inactive).

With `O=C1c2ccccc2C(=O)C1c1ccccc1`, the “activity change, negative = cytotoxicity” value is 9.82% (inactive).

For `Cc1ncc(CSSCc2cnc(C)c(O)c2CO)c(CO)c1O`, the “activity change, negative = cytotoxicity” value is 7.63% (inactive).

With `NC[C@H]1O[C@H](O[C@H]2[C@H](O)[C@@H](O[C@H]3O[C@H](CO)[C@@H](O)[C@H](N)[C@H]3O)[C@H](N)C[C@@H]2N)[C@H](N)[C@@H](O)[C@@H]1O`, the “activity change, negative = cytotoxicity” value was 6.34% [at 16.1 µM] (inactive).

Turning to `Cc1ccc(Nc2c(F)cccc2Cl)c(CC(=O)O)c1`, the “activity change, negative = cytotoxicity” value is 5.55% (inactive).

Turning to `CC(=O)O[C@]1(C(C)=O)CC[C@H]2[C@@H]3C[C@H](C)C4=CC(=O)CC[C@]4(C)[C@H]3CC[C@@]21C`, the “activity change, negative = cytotoxicity” value is -14.4% (inactive).

Turning to `CC(=O)OCC(=O)[C@@]1(O)[C@H](C)C[C@H]2[C@@H]3CCC4=CC(=O)C=C[C@]4(C)[C@@]3(F)[C@@H](O)C[C@@]21C`, the “activity change, negative = cytotoxicity” value was -14.1% (inactive).

On to `CN1[C@@H]2CC[C@H]1CC(OC(=O)c1c[nH]c3ccccc13)C2` (stereo not given in full), for which the “activity change, negative = cytotoxicity” value was 8.79% (inactive).

For `CC(O)(P(=O)(O)O)P(=O)(O)O`, the “activity change, negative = cytotoxicity” value is 11.1% (inactive).

With `Cc1c(C(C)C)c(=O)n(-c2ccccc2)n1C`, the “activity change, negative = cytotoxicity” value is 7.93% (inactive).

With `CCCCC(=O)O[C@]1(C(=O)CO)CC[C@H]2[C@@H]3CCC4=CC(=O)CC[C@]4(C)[C@H]3[C@@H](O)C[C@@]21C`, the “activity change, negative = cytotoxicity” value was -1.4% (inactive).
